The supplement of paper PMC10338343
± gives the standard deviation. Whole data set: some 8,200 sequences, median “pre-steady-state target cleavage rate” near 0.024, cut for the highest 2% near 1.3. This excerpt belongs to a sample that is enriched for the highest values.

System: MIWI (PIWIL1) piRISC loaded with L1MC piRNA (30 nt)
Test: pre-steady-state target cleavage rate (min^-1); MIWI and MILI are mouse PIWI proteins and EfPiwi is from a freshwater sponge; tags in brackets are library labels; higher = faster piRNA-guided slicing of the target
Conditions: guide: L1MC piRNA 5'p-UAACUAAAUACUAUGCAAGCUGUAGGUCCU
Experimental: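 Cleave-'n-Seq: a library of target RNAs (target site embedded in constant flanks, ACAGCATTCCGCGTTAGTGATATCCG... 5' flank; DNA-blocked outside the site) at 0.1 nM was incubated with 1 nM active mouse MILI or MIWI piRISC (synthetic 5'-monophosphorylated piRNA guide) with or without 500 nM mouse GTSF1 at 33 °C for 1 min to 16 h. Uncleaved targets were sequenced and normalised to non-target controls, and the pooled three trials were fitted to a burst-and-steady-state model to give the pre-steady-state cleavage rate (min^-1; k3 is constrained to at most 1e-4). Sequence is the target site only; target names encode pairing extent (gX:gY) and contiguous / 1-mismatch / 2-mismatch / bulge geometry. Fits with R² ≤ 0 are excluded.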

[1] = auxiliary factor: 500 nM mouse GTSF1
[2] = auxiliary factor: none (no GTSF1)

Sequence	pre-steady-state target cleavage rate [1]	pre-steady-state target cleavage rate [2]
UGCUCCUACAGCUUGCAUAGUAUUUAGUAA	1.07 ± 0.045	0.0382 ± 0.0079
UCCUGGAACAGCUUGCAUAGUAUUUGGUUA	0.781 ± 0.041	0.0538 ± 0.011
UCCUGGAUGUCGAUGCAUAGUAUUUAGUUA [g2:g17:cont:t1A]	0.0169 ± 0.005	
UCGACCUACAGCUGUGCAUAGUAUUUAGUUA	1.42 ± 0.073	0.0386 ± 0.0081
UCGACCUACAGGUUGCAUAGUAUUUAGUUA	1.14 ± 0.053	0.0468 ± 0.0088
UCCUCCAUCAGCUUGCAUAGUAUUUAGUUA	0.739 ± 0.027	0.0679 ± 0.013
UCCUCCUUCAGCUUGCAUAGUAUUUAGUUA	1.23 ± 0.036	0.0537 ± 0.0085
UCCUCCUACACGUUGCAUAGUAUUUAGUAA	0.507 ± 0.035	0.00568 ± 0.0015
UCCUGGAUGUCGAUGCAUAGUAUUGAGUUA	0.02 ± 0.006	
UCCUGGAUGAGCUUGCAUAGUAUUUAUUUA	0.267 ± 0.055	0.025 ± 0.0077
UCCUGGAACAGCUUGCAUAGUAUUUAGAUA	0.406 ± 0.042	0.0172 ± 0.0058
UCCUGGAUGUGCUUGCAUAGUAUUUUAGUUA	0.128 ± 0.018	0.021 ± 0.0069
UCCUGGAUGUGCGUUGCAUAGUAUUUAGUUA	0.28 ± 0.032	0.00987 ± 0.0029
UCGACCUACAGCUCGCAUAGUAUUUAGUUA	1.55 ± 0.04	0.0682 ± 0.013
UGGAGCUACUGCUUGCAUAGUAUUUAGUUA	1.09 ± 0.055	0.0621 ± 0.0085
UCCUGGAUGUCGUGCAUAGUAUUUAGUUA	0.031 ± 0.0083	0.00348 ± 0.0032
UCGACCUCACAGCUUGCAUAGUAUUUAGUUA	1.38 ± 0.05	0.0855 ± 0.017
UGGACCUACAGCAUGCAUAGUAUUUAGUAA	0.977 ± 0.075	0.0303 ± 0.0065
UCCUGGAACAGCUUGGAUAGUAUUUUGUUA	0.745 ± 0.075	0.0289 ± 0.0047
UCCACCUACAGCUUGCGUAGUAUUUAGUUA	1.26 ± 0.049	0.0423 ± 0.0094
UCCUCCUACAGCUUGUAUAGUAUUUAGUUA	1.38 ± 0.042	0.0427 ± 0.008

Sequence	pre-steady-state target cleavage rate [1]	pre-steady-state target cleavage rate [2]
AGGACCUUCAGCUUGCAUAGUAUUUAGUAA	1.07 ± 0.079	0.0632 ± 0.012
UCGACCUACAGCUUCGAUAGUAUUUAGUUA	0.911 ± 0.058	0.00251 ± 0.0018
UCCACCUACUGCUUGCAUAGUAUUUACUUA	0.243 ± 0.025	0.0254 ± 0.0034
UCCACCUACAGCUUGCAUAGUAUUUAGUA	0.445 ± 0.043	0.00981 ± 0.0037
UCGAGCUACAGCUUGGAUAGUAUUUAGUUA	1.11 ± 0.086	0.0477 ± 0.0076
AGCGACCUACAGCUUGCAUAGUAUUUAGUUA	1.37 ± 0.049	0.112 ± 0.019
AGGACCUACAGCUUGCAUAGUAUUUUCUUA	0.33 ± 0.049	0.03 ± 0.0093
UGGACGUACAGCUUGCUUAGUAUUUAGUUA	1.37 ± 0.069	0.0454 ± 0.0082
UCCUGGAUGUGCUUGCAUAGUAUUUAGAUA	0.118 ± 0.023	0.0188 ± 0.0067
AGGACCUACGAGCUUGCAUAGUAUUUAGUUA	0.726 ± 0.086	0.0555 ± 0.014
UCCUGCAACAGCUUGCAAAGUAUUUAGUUA	1.32 ± 0.076	0.0463 ± 0.01
UGGACCUACAGCUUGCAUAGUUAUUACAAA	0.0207 ± 0.0062	
UCGACCUACAGCUUGCAUACAAUUUAGUUA	0.0219 ± 0.0076	0.00334 ± 0.0025
AGGACCUACAGCUUGCAUUGUAUAUAGUUA	0.395 ± 0.031	0.0219 ± 0.0046
AGGACCUACAGGAUGCAUAGUAUUUAGUUA	1.06 ± 0.092	0.023 ± 0.0047
UCGACGAACAGCUUGCAUAGUAUUUAGUAA	0.962 ± 0.062	0.0577 ± 0.013
UGGACGUACAGCUUGGAUAGUAUUUAGUUA	1.4 ± 0.054	0.0597 ± 0.01
AGGACCUCAGCUUGCAUAGUAUUUAGUUA	1.34 ± 0.077	0.0984 ± 0.019
UCCUGGAACAGCUUGCAUAGUAUUCUAGUUA	0.285 ± 0.041	0.0119 ± 0.0031
AGGACCUACUGCUUGCAUAGUAUUUAGAUA	0.471 ± 0.048	0.0411 ± 0.0086
UCGACCAACAGCUUGCAUAGUAAUUAGUUA	0.972 ± 0.041	0.0305 ± 0.0074

Sequence	pre-steady-state target cleavage rate [1]	pre-steady-state target cleavage rate [2]
UCCUGCGUACAGCUUGCAUAGUAUUUAGUUA	1.33 ± 0.062	0.0785 ± 0.016
UCCUGGAACAGCUUGCUUUGUAUUUAGUUA	0.0971 ± 0.011	0.00848 ± 0.0027
AGCACCUACAGCUUGCAUAGUAUUUAGUUA	1.19 ± 0.16	0.246 ± 0.073
AGGACGAACAGCUUGCAUAGUAUUUAGUUA	1.27 ± 0.045	0.084 ± 0.016
AGGUCCUACAGCUUGCAAAGUAUUUAGUUA	1.35 ± 0.043	0.0532 ± 0.01
UCGACCUACAGCAUGCAUAGUAUUUAGUUA	1.48 ± 0.049	0.0548 ± 0.013
UGGAGCUACAGCUUGCAUAGUAUUUAGUAA	0.953 ± 0.06	0.0465 ± 0.0085
UCGACCUACAGCUUGCAAAGUAUUUAGUAA	0.99 ± 0.053	0.0245 ± 0.0048
AGGACCUACAGCUUGCAUAGAAUUUAGUUA	0.559 ± 0.044	0.0408 ± 0.011
UCCUGGAUGUGCAUGCAUAGUAUUUAGUAA	0.0251 ± 0.0072	0.00346 ± 0.0025
UCCUGCUACAGCUUGCAUAGAAUUUACAAA	0.309 ± 0.065	
UCCACCUACAGCUUGCAAAGUAUAUAGUUA	0.468 ± 0.045	0.0135 ± 0.0031
UCGACCUACAGCUUGCAUAGUUAAUAGUUA	0.122 ± 0.019	0.00697 ± 0.0029
UCCUGGAUGAGCUUGGAUAGUAUUUACUUA		0.00357 ± 0.0031
AGGACCUCCAGCUUGCAUAGUAUUUAGUUA	1.22 ± 0.048	0.0926 ± 0.018
UCCUGGUACAGCUAGCAUAGUAAUUAGUUA	0.379 ± 0.053	0.00998 ± 0.0037
UCCUGGUACACGUUGCAUAGUAUUUAGUAA	0.178 ± 0.041	
UCCUGGAUGUCGAUGCUUAGUAUUUUGUUA	< 0.0001	
AAGACCUACAGCUUGCAUAGUAUUUAGUUA	1.69 ± 0.062	0.0921 ± 0.015
UCCUGGUUGUGCUUGCAUAGUAUUUAGUAA	0.2 ± 0.022	0.0175 ± 0.0053
